Publication PMC12440807

Experiments:
[1] = target: RNA polymerase II-associated factor 1 homolog (UniProt Q8N7H5); assay: cross-link between two proteins; cross-linking mass spectrometry
[2] = target: Transcription elongation factor SPT6 (UniProt Q7KZ85); assay: cross-link between two proteins; affinity purification or IP with mass spectrometry; cross-linking mass spectrometry

Substance | listed as a hit [1] | listed as a hit [2]
Transcription elongation factor SPT6, Q7KZ85 | yes | –
DNA-directed RNA polymerase II subunit RPB1, P24928 | – | yes
